Common to all, as to test: NCI-60 one-dose screen, 48 h (100 = growth as untreated, 0 = no growth, -100 = all killed)
Holding throughout (conditions): 10 µM unless noted

Test [1] relates to SK-MEL-2 melanoma.
Test [2] concerns SN12C renal.
The test system of test [3] is UO-31 renal.
Test [4] concerns TK-10 renal.
For test [5], the system named is ACHN renal.
Test [6] deals with CAKI-1 renal.
Test [7] deals with A498 renal.
Test [8] deals with CCRF-CEM leukemia.
Test [9] has as its system RPMI-8226 leukemia.
Test [10] concerns OVCAR-8 ovarian.
Test [11] relates to OVCAR-5 ovarian.
Test [12] deals with OVCAR-4 ovarian.
The subject of test [13] is SK-OV-3 ovarian.
Test [14] relates to IGROV1 ovarian.
In test [15] the test system is OVCAR-3 ovarian.
Test [16] concerns HS 578T breast.
In test [17] the test system is NCI/ADR-RES ovarian.
Test [18] concerns MOLT-4 leukemia.
For test [19], the system named is SR leukemia.
The subject of test [20] is EKVX NSCLC.

This is part of a sample that, as a whole, favours compounds with a hit. Of some 83,000 tested, about 20% had one in any assay.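 Cells were grown in 96-well plates and exposed to the test compound at a single concentration for 48 hours; results are reported as percent growth, with values below 10 considered active.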 Unmarked numbers belong to inactive results. The source made the active and inactive calls.

`CCN(Cc1ccc(Cl)c(Cl)c1)c1ccc2nc(N)nc(N)c2c1C`: the growth in [1] is -78% (active); in test [2] it was -75.6% (active); in test [3], -82.7% (active); in test [4] it was -84.3% (active); in [5], -95.6% (active); in test [6], -67% (active). The growth is -78.2% (active) in test [7]; -5.59% (active) in [8]; -54% (active) in [9]; -59.9% (active) in [10]; -100% (active) in test [11]; -88.2% (active) in test [12]. The growth in [13] was -97.6% (active); in test [14], -79% (active); in [15], -93.2% (active); in [16], -42.5% (active); in test [17] it was -94.4% (active).
For the compound `CCCCCCCCCCC(=O)CCCCCCCCCC`, the growth in [1] is 111%; in [2], 102%; in test [3], 85.8%; in test [4], 98.8%; in test [5] it was 96.7%; in [6], 95%. Also, the growth in test [7] was 107%; in [8], 90%; in test [18], 92%; in [9], 98.8%; in test [10], 109%; in test [11], 103%. The growth was 103% in test [12], 118% in test [15], 114% in test [16] and 100% in test [17].
On to `NC(=O)OCCO`, for which the growth in [1] was 100%; in [2] it was 105%; in [3], 87.7%; in test [4], 98.8%; in test [5], 113%; in test [6], 99.6%. Besides, the growth in test [8] was 99.5%; in test [18], 97.7%; in test [19] it was 94.5%; in [9], 104%; in test [10], 104%; in test [11] it was 107%. The growth was 109% in [12]; 105% in test [13]; 108% in test [14]; 102% in [15]; 99.2% in test [16]; 105% in test [17].
With `C[n+]1c(/C=C\C=C\N2CCCCC2)sc2ccccc21`, the growth is -51.1% (active) in test [1]; 7.71% (active) in [2]; 52.1% in [3]; 22% in test [4]; 66.2% in test [5]; 43.5% in [7]. The growth in test [8] was 8.73% (active); in test [18], -9.41% (active); in test [9], -30.4% (active); in [10] it was -17.7% (active); in test [11] it was 18.2%; in test [12], 16.4%. In addition, the growth in [13] is -3.97% (active); in test [15], -24.8% (active); in [16], 34.5%; in test [17], 62.5%.
In the case of `Nc1ccc2c(c1)Cc1cc(N)c(N)cc1-2`, the growth in test [1] is 88.8%; in test [3], 91.4%; in test [4] it was 119%; in [6], 102%; in test [7], 98.8%; in test [8], 105%. Besides, the growth in [19] was 82.2%; in test [9], 101%; in test [10] it was 96.7%; in [11], 107%; in test [12] it was 105%; in test [13] it was 93.7%. Besides, the growth in test [14] was 97.9%; in test [15] it was 112%; in test [16] it was 106%; in [17] it was 101%.
Regarding `O=C(O)c1ccccc1Cc1ccc2c(c1)CCCC2`, the growth in test [20] was 119%; in test [2] it was 102%; in test [3] it was 73.1%; in test [4], 103%; in [5], 104%; in [6], 98.5%. In addition, the growth in test [7] is 107%; in [8], 106%; in [18] it was 97.9%; in test [19], 106%; in test [9], 108%; in test [10] it was 105%. For the same compound, the growth in test [11] was 104%; in [12], 111%; in test [13], 111%; in test [14] it was 99.5%; in test [15], 111%; in test [17] it was 115%.
On to `N#CCCN1C(=O)CCC1C(=O)O` (stereo unspecified), for which the growth is 112% in test [20]; 106% in [2]; 101% in test [3]; 103% in [4]; 101% in test [5]; 102% in test [6]. Further, the growth in test [7] is 98.9%; in test [8], 108%; in test [18] it was -26.9% (active); in test [19] it was 92.9%; in [9], 95.2%; in [10], 98.1%. In addition, the growth is 105% in test [11]; 114% in test [12]; 145% in [13]; 107% in [14]; 115% in [15]; 119% in test [17].
Take `CC(=O)c1ccc(C)cc1`: the growth is 98.5% in [20]; 103% in test [2]; 75.7% in [3]; 105% in [4]; 109% in test [5]; 109% in [6]. The growth was 94.5% in [7]; 108% in test [8]; 107% in test [18]; 112% in test [19]; 113% in test [9]; 108% in [10]. The growth was 104% in test [11]; 112% in test [12]; 121% in test [13]; 98.1% in test [14]; 111% in [15]; 94.9% in test [16]. Further, the growth in test [17] was 106%.
`O=C(CC(CC(=O)c1ccccc1)c1ccccn1)c1ccccc1`: the growth was 106% in test [1]; 92.6% in test [2]; 68.6% in test [3]; 123% in [4]; 97.8% in test [5]; 94.2% in test [7]. Further, the growth was 103% in test [8]; 92.9% in test [19]; 96.8% in test [9]; 101% in test [10]; 105% in [11]; 105% in test [12]. For the same compound, the growth was 96.8% in test [14], 106% in test [15], 84.8% in test [16] and 97.4% in test [17].
With `Clc1cccc(Cl)c1C1CSc2ccccc2N=C1c1ccccc1` (stereo unspecified), the growth was 90.2% in test [1]; 75.5% in test [2]; 55.3% in test [3]; 117% in test [4]; 76.8% in test [5]; 124% in test [7]. The growth in test [8] was -12.9% (active); in [18] it was 20.1%; in test [19] it was -14% (active); in test [9] it was -14.8% (active); in test [11], 101%; in [12] it was 73%. Further, the growth in [13] was 96.5%; in test [14], 91.8%; in [15], 69.6%; in test [16] it was 88.1%; in test [17], 73.3%.

For the origin of these results see PubChem BioAssay (NCI).
